Source: PubChem BioAssay AID602296 (Broad Institute, 2012)
The campaign covered roughly 2,000 compounds. About 190 (9.5%) were called active. About 14% were inconclusive and are not listed.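 How the source made its calls: active means fitted activation curve crossing 40% at a concentration no higher than the sample's top valid tested dose; inconclusive means flat fitted curve at 30% to 70% activation, or poor curve fit; inactive means signal decrease, flat curve within 30%, or the rest.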 The list is a sample of the results.

experiment: HSF-1 reporter activators over prolonged exposure, confirmation, cell-based, mouse, luciferase, cherry-pick, dose (AID 602296); settings: NIH3T3-HGL HSF-1 response element luciferase, 48 h; series mostly up to 26 µM; activation: at the top concentration;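 further: test compounds applied by themselves with no MG132 co-treatment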

With CCOC(=O)CC(NC(=O)C1c2ccccc2Oc2ccccc21)c1ccccc1Cl (configuration not stated) as the compound, how does the “activation” value read?
Its value is -4.99% (inactive).

With COc1cccc(-c2c(C#N)c(N)nc3c2c(C)nn3-c2ccccc2)c1O as the compound, how does the “activation” value read?
The value was -40.7% (inactive).

With O=C(COC(=O)/C=C/c1cccc([N+](=O)[O-])c1)NCc1ccco1 as the compound, how does the “activation” value read?
Its value is -2.07% (inactive).

With CN(C)c1ccc(C(CNC(=O)c2ccccc2)c2c[nH]c3ccccc23)cc1 (configuration not stated) as the compound, how does the “activation” value read?
Its value is -28.5% (inactive).

Which “activation” value does the source give for CCOC(=O)CC1C(=O)NCCN1S(=O)(=O)c1cc(Cl)c(Cl)cc1Cl (configuration not stated) here?
The value was 9.36% (inactive).

Which “activation” value does the source give for O=C(CCC1CCCC1)N=C1SC2CS(=O)(=O)CC2N1c1ccccc1F (configuration not stated) here?
The value was 0.463% (inactive).

With S=c1nc(SCc2ccccc2)[nH]c2ccccc12 as the compound, how does the “activation” value read?
Its value is 2.98% (inactive).

For O=C(Nc1ccc(OCC(F)(F)C(F)F)c(C(F)(F)F)c1)c1ccccc1O, which “activation” value is on record?
Its value is -78.6% (inactive).

With CC(C)N(Cc1ccccc1)C(=O)COC(=O)/C=C/c1cnc2ccccc2n1 as the compound, how does the “activation” value read?
The value was 10.3% (inactive).

Which “activation” value does the source give for CCN(CCCNC(=O)CCCN1C(=O)COc2ccc(C)cc21)c1cccc(C)c1 here?
The value was -34.6% (inactive).

With Cc1ccc(C)c(NC(=O)CS(=O)(=O)c2cn(C)c3ccccc23)c1 as the compound, how does the “activation” value read?
The value was -5.97% (inactive).

For Cc1ccc(NC2OC(CO)C(O)C2O)cc1[N+](=O)[O-] (configuration not stated), which “activation” value is on record?
Its value is 5.31% (inactive).

For COc1cccc(/C=N/Nc2ccc([N+](=O)[O-])cn2)c1O, which “activation” value is on record?
Its value is -99.1% (inactive).

With CCCC(=O)O/N=C(\c1ccccc1)c1ccncc1 as the compound, how does the “activation” value read?
Its value is -17.2% (inactive).

With COc1ccc(C)cc1NC(=O)CSc1nnc(COc2ccc(Cl)cc2)n1Cc1ccco1 as the compound, how does the “activation” value read?
The value was -95.2% (inactive).

For Cc1nc2ccccc2n1CC(O)COCC1CC=CCC1 (configuration not stated), which “activation” value is on record?
Its value is -34.1% (inactive).

With Cc1cccc(-[n+]2c(C)cc(C)c3c(=O)[nH]c(=O)[nH]c32)c1 as the compound, how does the “activation” value read?
The value was 2.83% (inactive).

With O=C1CSC(=S)N1/N=C/c1cccc(C(F)(F)F)c1 as the compound, how does the “activation” value read?
Its value is 19% (inactive).

With CN(C)CCCCNCCCNC(=O)/C=N\O as the compound, how does the “activation” value read?
Its value is 12.4% (inactive).

With CN(c1cccc(NC(=O)CN(c2cccc(Cl)c2)S(=O)(=O)c2ccc(Cl)cc2)c1)S(C)(=O)=O as the compound, how does the “activation” value read?
The value was -55.2% (inactive).

Which “activation” value does the source give for CC1CN(C(=O)CS(=O)(=O)Cc2ccccc2)CC(C)O1 (configuration not stated) here?
The value was 5.95% (inactive).

For Cc1ccc(C(=O)/C=C/c2cc(Br)cc(Br)c2O)o1, which “activation” value is on record?
Its value is 2.94% (inactive).

Which “activation” value does the source give for Cc1c(-n2cc(C(=O)c3ccccc3O)cc(C#N)c2=O)c(=O)n(-c2ccccc2)n1C here?
Its value is 11.6% (inactive).

For O=C(/C=C/c1ccc(Cl)cc1Cl)N(Cc1ccccc1)C1CCS(=O)(=O)C1 (configuration not stated), which “activation” value is on record?
Its value is -14.7% (inactive).

Which “activation” value does the source give for OCC1(Cc2cccc(C(F)(F)F)c2)CCN(Cc2cc3ccccc3o2)CC1 here?
Its value is -20.1% (inactive).

Which “activation” value does the source give for Cc1ccc(S(=O)(=O)c2c(N)n(-c3ccccc3)c3nc4ccccc4nc23)cc1 here?
The value was 8.69% (inactive).

For CN(CC(=O)Nc1ccccc1Cl)CC(=O)Nc1c(F)cccc1F, which “activation” value is on record?
Its value is -16% (inactive).
